{
  "source": "the supplement of paper PMC11006884",
  "note": "About 6,500 targets were measured; listed, in parts, are those with a hit and a random draw of the rest. About 2% of all pairs of compound and target were hits. Unmarked numbers belong to inactive results.",
  "data": [
    {"compound": "COC(=O)C#Cc1ccccc1 [methyl 3-phenylpropiolate]", "assay": "log2 ratio of iodoacetamide-alkyne labeling of the cysteine site, DMSO over compound (competition); higher = stronger covalent engagement of the cysteine by the compound, active = 1 or more", "conditions": "500 µM; treatment time 1 h; system: HEK293T cell lysate", "summary_of_the_method": "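For each cysteine, the log2 competition ratio is mean control-channel reporter intensity over mean compound-channel reporter intensity. HEK293T lysate (2 mg/mL) was exposed to vehicle or electrophile (500 µM, 1 h, ambient temperature), labelled with iodoacetamide alkyne (1 h), clicked to sCIP-TMT reagents, digested overnight with trypsin at 37 °C, streptavidin-enriched and analysed by Orbitrap Eclipse LC-MS/MS with FAIMS and FragPipe. Cysteines quantified in only one of three replicates, each with duplicate channels, were excluded.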", "values": [
      {"target": "DIS3 C213 (UniProt Q9Y2L1)", "log2 ratio of iodoacetamide-alkyne labeling": 0.313},
      {"target": "UniProt Q9BXJ9_C465", "log2 ratio of iodoacetamide-alkyne labeling": 0.109},
      {"target": "UniProt Q9P2P1_C1222", "log2 ratio of iodoacetamide-alkyne labeling": 0.312},
      {"target": "MED17 C110 (UniProt Q9NVC6)", "sequence (Q9NVC6 whole entry, looked up)": "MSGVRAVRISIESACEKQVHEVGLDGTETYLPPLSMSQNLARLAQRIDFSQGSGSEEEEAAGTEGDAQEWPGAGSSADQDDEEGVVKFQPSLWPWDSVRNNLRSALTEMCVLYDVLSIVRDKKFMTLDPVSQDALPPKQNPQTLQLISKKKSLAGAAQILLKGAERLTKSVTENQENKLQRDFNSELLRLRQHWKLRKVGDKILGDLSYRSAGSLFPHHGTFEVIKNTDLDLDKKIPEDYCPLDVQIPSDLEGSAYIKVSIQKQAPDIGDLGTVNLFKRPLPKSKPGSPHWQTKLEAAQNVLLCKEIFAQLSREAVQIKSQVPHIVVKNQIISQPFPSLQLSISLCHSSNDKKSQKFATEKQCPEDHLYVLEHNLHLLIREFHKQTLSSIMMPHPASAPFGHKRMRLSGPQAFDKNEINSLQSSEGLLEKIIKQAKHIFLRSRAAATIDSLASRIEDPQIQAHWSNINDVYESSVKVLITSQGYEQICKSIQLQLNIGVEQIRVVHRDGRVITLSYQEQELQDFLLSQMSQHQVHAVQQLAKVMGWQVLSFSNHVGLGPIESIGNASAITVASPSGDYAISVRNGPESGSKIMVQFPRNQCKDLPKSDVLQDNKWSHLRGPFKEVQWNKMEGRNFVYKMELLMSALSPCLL", "log2 ratio of iodoacetamide-alkyne labeling": 0.34},
      {"target": "MDN1 C43 (UniProt Q9NU22)", "log2 ratio of iodoacetamide-alkyne labeling": "1.32 (active)"},
      {"target": "TCAF1 C488 (UniProt Q9Y4C2)", "sequence (Q9Y4C2 whole entry, looked up)": "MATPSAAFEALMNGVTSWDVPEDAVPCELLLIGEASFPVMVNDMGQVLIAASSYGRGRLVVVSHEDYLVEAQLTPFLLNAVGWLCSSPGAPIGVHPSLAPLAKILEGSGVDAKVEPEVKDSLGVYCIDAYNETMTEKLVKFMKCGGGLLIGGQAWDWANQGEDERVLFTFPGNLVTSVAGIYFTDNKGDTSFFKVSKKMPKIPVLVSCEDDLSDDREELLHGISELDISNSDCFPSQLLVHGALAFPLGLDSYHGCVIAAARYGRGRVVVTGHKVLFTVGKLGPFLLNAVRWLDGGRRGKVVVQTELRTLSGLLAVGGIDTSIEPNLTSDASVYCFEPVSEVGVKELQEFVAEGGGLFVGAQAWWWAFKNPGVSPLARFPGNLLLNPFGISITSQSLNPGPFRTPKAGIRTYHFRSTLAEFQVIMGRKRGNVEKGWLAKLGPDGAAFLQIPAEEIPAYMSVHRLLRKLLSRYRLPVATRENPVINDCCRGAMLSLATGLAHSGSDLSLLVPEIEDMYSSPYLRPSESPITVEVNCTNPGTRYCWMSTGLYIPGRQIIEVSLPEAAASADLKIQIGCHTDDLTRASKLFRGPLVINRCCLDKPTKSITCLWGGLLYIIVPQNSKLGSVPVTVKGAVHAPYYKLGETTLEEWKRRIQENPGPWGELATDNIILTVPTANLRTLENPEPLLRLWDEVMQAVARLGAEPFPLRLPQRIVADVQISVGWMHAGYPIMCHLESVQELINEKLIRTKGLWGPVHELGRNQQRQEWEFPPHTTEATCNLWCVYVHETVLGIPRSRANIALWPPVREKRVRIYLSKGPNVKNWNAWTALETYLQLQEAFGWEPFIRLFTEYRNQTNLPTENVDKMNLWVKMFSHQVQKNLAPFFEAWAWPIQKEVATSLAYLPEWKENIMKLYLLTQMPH", "log2 ratio of iodoacetamide-alkyne labeling": 0.36},
      {"target": "RNF126 C15 (UniProt Q9BV68)", "sequence (Q9BV68 whole entry, looked up)": "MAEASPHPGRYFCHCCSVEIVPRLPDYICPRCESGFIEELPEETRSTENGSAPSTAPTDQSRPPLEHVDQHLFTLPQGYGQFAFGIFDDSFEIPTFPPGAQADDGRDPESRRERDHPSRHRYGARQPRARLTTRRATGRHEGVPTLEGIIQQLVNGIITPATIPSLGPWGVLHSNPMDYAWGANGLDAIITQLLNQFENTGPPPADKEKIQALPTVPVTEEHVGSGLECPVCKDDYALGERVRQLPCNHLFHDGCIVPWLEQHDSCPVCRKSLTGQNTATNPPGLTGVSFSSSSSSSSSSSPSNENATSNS", "log2 ratio of iodoacetamide-alkyne labeling": 0.119},
      {"target": "UTP6 C309 (UniProt Q9NYH9)", "sequence (Q9NYH9 whole entry, looked up)": "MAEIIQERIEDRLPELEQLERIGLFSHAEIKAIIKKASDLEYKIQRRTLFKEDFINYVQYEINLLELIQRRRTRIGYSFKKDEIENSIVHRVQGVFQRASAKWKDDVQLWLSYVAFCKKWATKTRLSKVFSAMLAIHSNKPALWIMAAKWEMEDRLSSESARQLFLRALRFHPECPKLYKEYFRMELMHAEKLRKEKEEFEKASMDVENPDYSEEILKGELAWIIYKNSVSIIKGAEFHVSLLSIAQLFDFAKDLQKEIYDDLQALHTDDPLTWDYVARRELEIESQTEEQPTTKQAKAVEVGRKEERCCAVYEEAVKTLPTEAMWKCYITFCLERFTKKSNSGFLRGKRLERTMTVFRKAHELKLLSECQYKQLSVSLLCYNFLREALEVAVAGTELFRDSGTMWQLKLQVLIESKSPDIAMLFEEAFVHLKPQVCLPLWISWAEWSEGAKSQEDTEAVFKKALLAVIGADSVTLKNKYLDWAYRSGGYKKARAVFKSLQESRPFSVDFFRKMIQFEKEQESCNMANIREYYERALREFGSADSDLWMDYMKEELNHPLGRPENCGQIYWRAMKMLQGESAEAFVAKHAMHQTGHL", "log2 ratio of iodoacetamide-alkyne labeling": 0.0486},
      {"target": "SPATA5L1 C309 (UniProt Q9BVQ7)", "log2 ratio of iodoacetamide-alkyne labeling": "1.11 (active)"},
      {"target": "SLC4A1AP C730 (UniProt Q9BWU0)", "sequence (Q9BWU0 whole entry, looked up)": "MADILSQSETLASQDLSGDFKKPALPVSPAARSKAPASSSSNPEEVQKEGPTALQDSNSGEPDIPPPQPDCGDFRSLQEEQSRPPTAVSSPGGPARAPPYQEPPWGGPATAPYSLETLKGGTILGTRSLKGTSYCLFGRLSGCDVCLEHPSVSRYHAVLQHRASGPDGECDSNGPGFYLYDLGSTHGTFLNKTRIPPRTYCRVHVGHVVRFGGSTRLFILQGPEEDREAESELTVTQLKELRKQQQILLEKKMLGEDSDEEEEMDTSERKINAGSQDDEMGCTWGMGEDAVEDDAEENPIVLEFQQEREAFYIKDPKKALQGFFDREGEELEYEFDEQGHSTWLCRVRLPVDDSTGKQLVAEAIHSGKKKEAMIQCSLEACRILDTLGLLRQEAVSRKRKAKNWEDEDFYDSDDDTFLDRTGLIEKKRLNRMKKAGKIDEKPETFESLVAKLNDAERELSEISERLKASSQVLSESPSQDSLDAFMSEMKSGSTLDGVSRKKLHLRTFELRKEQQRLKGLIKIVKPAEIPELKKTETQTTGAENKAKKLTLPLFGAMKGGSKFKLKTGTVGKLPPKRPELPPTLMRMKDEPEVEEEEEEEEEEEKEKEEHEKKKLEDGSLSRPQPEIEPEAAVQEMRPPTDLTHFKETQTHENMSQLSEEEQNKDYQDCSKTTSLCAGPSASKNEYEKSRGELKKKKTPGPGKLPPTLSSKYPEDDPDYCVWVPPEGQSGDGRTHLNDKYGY", "log2 ratio of iodoacetamide-alkyne labeling": "1.48 (active)"},
      {"target": "BICC1 C621 (UniProt Q9H694)", "log2 ratio of iodoacetamide-alkyne labeling": 0.525},
      {"target": "UNC93B1 C583 (UniProt Q9H1C4)", "sequence (Q9H1C4 whole entry)": "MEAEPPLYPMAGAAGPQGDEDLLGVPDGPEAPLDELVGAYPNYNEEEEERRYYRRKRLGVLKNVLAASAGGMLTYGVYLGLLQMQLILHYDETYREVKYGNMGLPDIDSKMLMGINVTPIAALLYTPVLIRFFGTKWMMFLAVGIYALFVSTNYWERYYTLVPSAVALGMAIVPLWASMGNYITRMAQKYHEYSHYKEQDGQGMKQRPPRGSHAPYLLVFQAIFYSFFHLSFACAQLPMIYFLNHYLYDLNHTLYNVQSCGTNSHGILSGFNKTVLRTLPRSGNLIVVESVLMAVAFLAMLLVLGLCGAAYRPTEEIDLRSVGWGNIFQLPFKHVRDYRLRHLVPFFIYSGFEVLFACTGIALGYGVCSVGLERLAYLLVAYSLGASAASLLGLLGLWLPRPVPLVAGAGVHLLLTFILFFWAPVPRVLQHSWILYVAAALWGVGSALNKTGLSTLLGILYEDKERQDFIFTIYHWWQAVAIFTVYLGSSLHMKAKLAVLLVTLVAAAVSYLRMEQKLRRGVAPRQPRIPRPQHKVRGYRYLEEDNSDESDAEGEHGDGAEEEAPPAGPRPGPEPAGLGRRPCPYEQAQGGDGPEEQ", "log2 ratio of iodoacetamide-alkyne labeling": "2.06 (active)"},
      {"target": "UniProt Q9NV64_C29", "log2 ratio of iodoacetamide-alkyne labeling": "1.11 (active)"},
      {"target": "FAM120C C14 (UniProt Q9NX05)", "log2 ratio of iodoacetamide-alkyne labeling": 0.327},
      {"target": "ADD3 C73 (UniProt Q9UEY8)", "log2 ratio of iodoacetamide-alkyne labeling": 0.00986},
      {"target": "AASS C87 (UniProt Q9UDR5)", "log2 ratio of iodoacetamide-alkyne labeling": 0.102},
      {"target": "HECTD1 C1995 (UniProt Q9ULT8)", "log2 ratio of iodoacetamide-alkyne labeling": 0.345},
      {"target": "DDX52 C536 (UniProt Q9Y2R4)", "sequence (Q9Y2R4 whole entry)": "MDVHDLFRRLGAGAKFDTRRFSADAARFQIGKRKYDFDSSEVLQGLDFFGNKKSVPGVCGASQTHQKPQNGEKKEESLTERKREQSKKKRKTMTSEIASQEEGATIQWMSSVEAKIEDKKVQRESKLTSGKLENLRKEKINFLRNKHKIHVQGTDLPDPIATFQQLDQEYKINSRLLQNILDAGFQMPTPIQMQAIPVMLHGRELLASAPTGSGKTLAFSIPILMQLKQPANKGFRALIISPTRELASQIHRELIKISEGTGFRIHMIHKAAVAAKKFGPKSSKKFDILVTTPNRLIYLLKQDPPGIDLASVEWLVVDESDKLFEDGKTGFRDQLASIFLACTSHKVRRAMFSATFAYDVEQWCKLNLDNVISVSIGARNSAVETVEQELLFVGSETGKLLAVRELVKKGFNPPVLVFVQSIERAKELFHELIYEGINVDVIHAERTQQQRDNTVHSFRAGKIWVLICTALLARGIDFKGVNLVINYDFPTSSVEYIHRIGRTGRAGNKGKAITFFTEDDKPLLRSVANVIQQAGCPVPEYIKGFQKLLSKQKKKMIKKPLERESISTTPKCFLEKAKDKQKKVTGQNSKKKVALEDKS", "log2 ratio of iodoacetamide-alkyne labeling": 0.566},
      {"target": "GNE C357 (UniProt Q9Y223)", "log2 ratio of iodoacetamide-alkyne labeling": 0.234},
      {"target": "RABGAP1 C1026 (UniProt Q9Y3P9)", "log2 ratio of iodoacetamide-alkyne labeling": -0.252},
      {"target": "RACGAP1 C419 (UniProt Q9H0H5)", "sequence (Q9H0H5 whole entry)": "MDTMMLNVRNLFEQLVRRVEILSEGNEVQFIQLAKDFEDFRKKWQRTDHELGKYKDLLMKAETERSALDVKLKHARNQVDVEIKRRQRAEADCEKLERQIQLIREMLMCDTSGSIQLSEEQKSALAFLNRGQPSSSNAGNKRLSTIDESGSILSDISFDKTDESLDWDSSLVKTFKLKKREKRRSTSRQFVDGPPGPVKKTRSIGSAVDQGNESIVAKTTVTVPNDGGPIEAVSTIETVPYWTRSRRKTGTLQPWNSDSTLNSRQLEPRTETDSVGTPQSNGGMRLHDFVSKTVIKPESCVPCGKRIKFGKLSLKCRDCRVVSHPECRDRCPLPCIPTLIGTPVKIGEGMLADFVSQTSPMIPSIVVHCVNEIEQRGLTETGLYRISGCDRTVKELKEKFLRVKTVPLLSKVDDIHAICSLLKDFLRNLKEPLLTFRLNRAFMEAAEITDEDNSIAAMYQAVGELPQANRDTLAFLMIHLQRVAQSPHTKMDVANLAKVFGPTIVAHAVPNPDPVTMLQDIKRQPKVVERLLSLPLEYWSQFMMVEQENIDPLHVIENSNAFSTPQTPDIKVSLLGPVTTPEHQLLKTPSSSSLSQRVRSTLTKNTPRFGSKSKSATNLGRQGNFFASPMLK", "log2 ratio of iodoacetamide-alkyne labeling": 0.303},
      {"target": "ASF1B C178 (UniProt Q9NVP2)", "log2 ratio of iodoacetamide-alkyne labeling": "1.22 (active)"}
    ]}
  ]
}
